Compound activity as filed in PubChem.
697 NFkB inh = inhibitors of PMA/ionomycin-induced NF-kB reporter, 697 cells, primary screen, B-cell NF-kB inhibitor project, cell-based, luminescence, uHTS | 697 B-cell NF-kB luciferase reporter, 16 h | inhibition, % at 4 µM | AID 435022, 2010 | hit rate 0.33% among 330,000; in the data active = inhibition above about 35%
aSyn 5UTR inh = MLPCN primary screen, SNCA 5' untranslated region; alpha-synuclein 5'UTR reporter, inhibitor activity; hit rate 0.82% among 300,000; inhibition, % (tested at 7.5 µM); in the data active = inhibition above about 60%; inconclusive = no clear call, values can overlap the other calls;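 also: H4 neuroglioblastoma cells stably carrying SNCA 5'UTR luciferase fusion; 0% = DMSO wells and 100% = positive control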
KLF5 inhibitor = KLF5 expression inhibitors, primary screen, DLD-1 cells, luminescence; DLD-1 KLF5 promoter-luciferase reporter; inhibition, % at 5 µM; hit rate 0.23% among 290,000; AID 1700, 2009;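 active = inhibition above a per-plate limit of that plate's mean compound inhibition plus 3 SD, cut at about 60% in these data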;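 also: 0% = DMSO wells and 100% = LY294002 at 200 µM; higher means less KLF5 promoter-driven luciferase light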
Jurkat NFkB inh = inhibitors of induced NF-kB luciferase reporter, primary screen, TCR NF-kB activation inhibitor project, cell-based, luminescence, uHTS; Jurkat, PMA/ionomycin-induced NF-kB luciferase reporter; inhibition, % at 4 µM; hit rate 0.53% among 330,000; AID 435003, 2010; in the data active = inhibition above about 50%
Gli-Sufu antag = Gli-Sufu pathway antagonists, primary screen, luciferase luminescence, Sufu-KO-LIGHT cells, uHTS; Sufu-KO-LIGHT fibroblasts, Gli luciferase reporter luminescence; inhibition, % at 5 µM; hit rate 0.74% among 340,000;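 active = inhibition above about 55%, limit read from the data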;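 also: 0% = DMSO-treated cells and 100% = wells with medium but no cells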
Mdm2 MdmX PPI = inhibitors of human Mdm2-MdmX association, primary screen, cell-based, luminescence, split luciferase, SaOS-2, uHTS. Protein Mdm4 (Homo sapiens) + E3 ubiquitin-protein ligase Mdm2 (Homo sapiens), …. SaOS-2 split-luciferase Mdm2/MdmX complementation. inhibition, % at 8 µM. hit rate 3% among 330,000;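 active = inhibition of at least 50% at 8 µM in the primary screen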
Target sequence (O15151 whole entry, looked up): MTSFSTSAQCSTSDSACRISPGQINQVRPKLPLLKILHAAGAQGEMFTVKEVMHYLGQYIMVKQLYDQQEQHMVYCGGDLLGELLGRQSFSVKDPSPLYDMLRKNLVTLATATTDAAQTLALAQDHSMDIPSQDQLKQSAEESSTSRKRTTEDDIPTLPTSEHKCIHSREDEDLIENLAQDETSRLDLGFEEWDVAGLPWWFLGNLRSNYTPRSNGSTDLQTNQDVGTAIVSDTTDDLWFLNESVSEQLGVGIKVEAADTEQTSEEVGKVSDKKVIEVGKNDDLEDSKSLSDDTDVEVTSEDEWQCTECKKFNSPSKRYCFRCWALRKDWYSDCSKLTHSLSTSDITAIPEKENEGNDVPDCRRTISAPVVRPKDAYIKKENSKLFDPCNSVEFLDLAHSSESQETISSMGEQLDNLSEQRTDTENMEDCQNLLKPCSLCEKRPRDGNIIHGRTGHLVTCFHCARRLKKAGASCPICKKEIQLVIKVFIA
Target sequence (Q00987 whole entry, looked up): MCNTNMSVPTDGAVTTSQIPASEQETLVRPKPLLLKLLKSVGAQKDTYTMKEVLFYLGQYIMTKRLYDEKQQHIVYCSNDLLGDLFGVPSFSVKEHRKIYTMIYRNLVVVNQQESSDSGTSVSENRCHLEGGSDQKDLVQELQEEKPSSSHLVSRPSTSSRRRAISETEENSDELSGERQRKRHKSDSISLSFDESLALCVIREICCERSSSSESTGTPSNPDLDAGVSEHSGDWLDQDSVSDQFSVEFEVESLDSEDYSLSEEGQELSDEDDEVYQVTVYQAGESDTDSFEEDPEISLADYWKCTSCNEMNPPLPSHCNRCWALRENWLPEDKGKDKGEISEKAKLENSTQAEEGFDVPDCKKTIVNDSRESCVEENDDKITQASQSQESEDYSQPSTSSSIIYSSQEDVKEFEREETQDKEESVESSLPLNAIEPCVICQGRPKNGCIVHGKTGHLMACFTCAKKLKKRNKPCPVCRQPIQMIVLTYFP
Gli-Sufu confirm = Gli-SUFU pathway antagonists, confirmation, single concentration, luciferase luminescence, Sufu-KO-LIGHT cells. inhibition, % at 5 µM. shares compounds with Gli-Sufu antag. AID 602428, 2012. Gli luciferase reporter. hit rate 40% among 2,500;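 active = mean inhibition at 5 µM reaching about 45%, limit read from the data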;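 also: plate controls were DMSO-treated cells for no effect and wells lacking cells for full effect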
Gli cytotox = cytotoxicity in Sufu-KO-LIGHT cells, confirmation, cytotoxicity control for Gli-SUFU antagonist project, cell-based, ATP luminescence, single concentration; AID 651994, 2013; cytotoxicity, % at 5 µM; hit rate 32% among 2,500; shares compounds with Gli-Sufu antag;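 active = mean cytotoxicity at 5 µM above about 25%, limit read from the data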;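 also: cells exposed to compound overnight for roughly 16 to 18 hours; plate controls were DMSO wells with cells for no effect and medium without cells for full effect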
Wnt3a cs = Wnt3a reporter signal inhibition, confirmation, counter-screen for Gli-SUFU antagonist project, Wnt-LIGHT cells, luminescence, single concentration; shares compounds with Gli-Sufu antag; Wnt3a-driven luciferase reporter; inhibition, % at 6.25 µM; hit rate 20% among 2,500;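 active = mean inhibition above about 25%, limit read from the data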
* = called active by the depositor; ? = inconclusive; . = not tested or not shown; ! = not active in a repeat. Only some compounds are listed: those with a hit (about 4.1% of all), similar ones and a draw of the others.

SMILES | 697 NFkB inh | aSyn 5UTR inh | KLF5 inhibitor | Jurkat NFkB inh | Gli-Sufu antag | Mdm2 MdmX PPI | Gli-Sufu confirm | Gli cytotox | Wnt3a cs
O=C(NCc1ccc(F)cc1)C(=O)NCC1OCCCN1S(=O)(=O)c1cccs1 (centres undefined) | 16 | 5 | -13 | 4 | 99* | 17 | 4 | 1 | -2
CC(c1ccc(F)cc1)n1cc(C(=O)NCCN(C)C)nn1 (centres undefined) | -35 | -4 | -41 | -31 | 57* | -7 | 29 | 21 | 6
O=[N+]([O-])c1ccc2[nH]c(O)c(N=Nc3ccc(F)cc3)c2c1 | -18 | 8 | -12 | 18 | -3 | 11 | . | . | .
O=C(NNC1=C(C(=O)C(F)(F)F)CCC1)c1cccc(O)c1 | -7 | -153 | -89 | 9 | 0 | 46 | . | . | .
CCN(CC)C(=O)CN(c1cc(Cl)ccc1OC)S(C)(=O)=O | 12 | 19 | -23 | 7 | 51 | 11 | 22 | 13 | -5
Cc1cccc(C)c1NC1=C(Cl)C(=O)OC1OC(C)C (centres undefined) | -7 | 8 | 6 | -2 | 52 | 18 | 19 | -6 | 11
O=C(NC(=S)Nc1ccccc1O)c1cccnc1 | 8 | -24 | -36 | -9 | 82* | 9 | 17 | -11 | -8
O=S(=O)(c1ccc(Br)cc1)c1nc(-c2ccco2)oc1NCC1CCCO1 (centres undefined) | 29 | 19 | -32 | 14 | 62* | -18 | 21 | 15 | 6
O=C(CCC1CCCCC1)Nc1cccnc1 | 4 | -40 | -9 | -25 | 56* | -8 | 19 | -9 | -22
O=C(Nc1ccc(-c2csc(Nc3ccccc3)n2)cc1)c1cc([N+](=O)[O-])cc(C(F)(F)F)c1 | -35 | 9 | . | -2 | 15 | 41 | . | . | .
CCN(CC)S(=O)(=O)c1ccc(NC(=O)COC(=O)CNS(=O)(=O)/C=C/c2ccccc2)cc1 | 1 | 12 | 6 | 0 | -5 | 33 | . | . | .
CCOC(=O)c1cccc(-n2c(-c3ccc(OC)cc3)nc3nc4ccccc4nc32)c1 | . | 15 | 0 | . | . | . | . | . | .
CN(CC(=O)Nc1ccc(F)cc1)C(=O)CCc1nc2ccccc2c(=O)[nH]1 | 8 | 15 | . | -13 | -12 | 13 | . | . | .
COc1ccc(NC(=O)c2ccc(CNc3c(NC4CCCCC4)c(=O)c3=O)cc2)cc1OC | 15 | -2 | -17 | 5 | 59*! | 1 | 10 | -6 | -4
Cc1nc2ccc(NC(=O)c3cc(S(=O)(=O)N(C)c4ccccc4)ccc3Cl)cc2s1 | . | -9 | -30 | . | 75* | . | 73* | 26* | 53*
COc1ccc(CCN(C(=O)C(F)(F)F)C(C(=O)NC2CCCC2)c2cccs2)cc1 (centres undefined) | -37 | 13 | -20 | -6 | 51 | -4 | 10 | 21 | -10
CCC(C)NC(=O)CN(c1cc(Cl)cc(Cl)c1)S(C)(=O)=O (centres undefined) | -11 | 0 | -62 | 7 | -9 | 21 | . | . | .
CCOC(=O)c1ccc(N2C(=O)c3n[nH]c(-c4ccco4)c3C2c2cccc([N+](=O)[O-])c2)cc1 (centres undefined) | -8 | -5 | -16 | 1 | 99* | 2 | 17 | 4 | -21
COc1ccc(Oc2nc(SC)nc3ccsc23)cc1 | -36 | 7 | 4 | 17 | 2 | 50 | . | . | .
c1ccc(-c2nnc(N3CCN(c4ccccn4)CC3)c3ccccc23)cc1 | 5 | 22 | 5 | -2 | 61* | 31 | 34 | 1 | -12
CCC1CCCCN1CCCNC(=O)Cn1c(=O)c2cccn2c2cccnc21 (centres undefined) | -59 | 0 | -16 | -16 | 69* | -5 | 24 | 2 | 15
CCCCn1nc(C(=O)NCC(c2cccs2)N2CCOCC2)c2ccccc2c1=O (centres undefined) | -5 | . | . | 27 | 12 | 5 | . | . | .
CN(C)C1C(=O)c2ccccc2C1=O | 13 | -7 | -15 | 3 | -5 | -20 | . | . | .
CCC(C)(C)n1nnnc1C(c1cc2ccc(OC)cc2[nH]c1=O)N1CCc2ccccc21 (centres undefined) | -30 | -10 | 10 | -21 | 56* | 8 | 27 | 11 | -3
O=C(NNC(=O)C12CC3CC(CC(O)(C3)C1)C2)c1ccccc1O | -3 | -1 | -9 | -7 | -12 | 7 | . | . | .
SMILES | 697 NFkB inh | aSyn 5UTR inh | KLF5 inhibitor | Jurkat NFkB inh | Gli-Sufu antag | Mdm2 MdmX PPI | Gli-Sufu confirm | Gli cytotox | Wnt3a cs
COc1cccc(CNC(=O)C(NS(=O)(=O)c2ccc3c(c2)CCN3C(C)=O)C(C)C)c1 (centres undefined) | -11 | -32 | -27 | -6 | 61* | 11 | -3 | 24 | -31
c1cnc2ccc(C(c3nnnn3C3CCCCC3)N3CCN(C4CCCCC4)CC3)cc2c1 (centres undefined) | -3 | 6 | -10 | -21 | 65* | 21 | 80* | 36* | -36
Cc1cc(OCC(=O)C(C)(C)C)c2c(-c3ccccc3)cc(=O)oc2c1 | -9 | 6 | -9 | -2 | 13 | -21 | . | . | .
CN(C)CCn1c(SCc2ccccc2C#N)nc2c(sc3ccccc32)c1=O | 0 | -53 | -37 | 8 | 6 | 11 | . | . | .
O=S(=O)(c1cc(Br)ccc1Br)N1CCCCCC1 | 7 | 41 | -30 | 4 | 56* | 27 | 14 | 12 | 9
CCn1c(=O)n(CC)c2cc(N3CCCC3)c(NC(=O)c3ccc(C)c([N+](=O)[O-])c3)cc21 | 4 | 19 | -78 | 2 | 51 | 9 | 53* | 35* | 7
O=C(Nc1ccc(Oc2ccccc2)nc1)C1CCN(Cc2ccccc2)CC1 | 6 | 10 | -28 | 7 | 65* | 23 | 17 | 3 | -13
COc1cccc(C(=O)N2CCN(C(=O)COc3ccc4ccccc4c3)CC2)c1 | 11 | 5 | -18 | 24 | -4 | 10 | . | . | .
COc1ccc(-n2c(-c3ccc(Br)cc3)c[n+]3c2SC(C)C3)cc1 (centres undefined) | 27 | -3 | -25 | -1 | 76* | 39 | 85* | 42* | -21
CCOC(=O)N1CCN(C(=O)c2cc(COc3ccc4ncccc4c3)on2)CC1 | -1 | -17 | 11 | 26 | 67* | 13 | 51* | 23 | 23
COc1ccc(-n2cccc2/C=C2/NC(=O)N(c3cccc(Cl)c3)C2=O)cc1 | -87 | -143 | -32 | -83 | -7 | 19 | . | . | .
O=[N+]([O-])c1cccc(N/N=C/c2cc([N+](=O)[O-])ccc2O)c1 | -11 | -70 | -26 | -2 | -26 | -14 | . | . | .
